# Columns and labels:
# [1] = biological target: Tumor necrosis factor receptor superfamily member 10B (Homo sapiens) (UniProt O14763); assay: viability loss of caspase-8 NB7 cells with TRAIL – with/without TRAIL, luminescence panel, confirmation (AID 651596); conditions: NB7 neuroblastoma + caspase-8, TRAIL sensitization, NB7 Caspase-8, with TRAIL, mean of runs, at 10 µM, stronger effect = higher value
# [2] = as above; conditions: NB7 neuroblastoma + caspase-8, without TRAIL, NB7 Caspase-8, without TRAIL, mean of runs, at 10 µM
# Tumor necrosis factor receptor superfamily member 10B (Homo sapiens), sequence (O14763 whole entry, looked up): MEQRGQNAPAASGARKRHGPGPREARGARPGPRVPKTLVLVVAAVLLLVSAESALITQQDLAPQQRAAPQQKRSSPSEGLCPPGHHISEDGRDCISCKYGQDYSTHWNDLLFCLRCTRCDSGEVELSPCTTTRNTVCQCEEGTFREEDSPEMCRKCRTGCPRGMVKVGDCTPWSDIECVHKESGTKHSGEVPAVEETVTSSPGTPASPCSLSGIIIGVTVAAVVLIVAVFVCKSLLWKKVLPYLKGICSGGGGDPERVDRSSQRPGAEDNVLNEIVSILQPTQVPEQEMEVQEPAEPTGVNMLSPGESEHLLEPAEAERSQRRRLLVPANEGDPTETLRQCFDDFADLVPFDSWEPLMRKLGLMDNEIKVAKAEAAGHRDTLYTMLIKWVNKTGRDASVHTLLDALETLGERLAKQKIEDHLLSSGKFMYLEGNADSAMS
SMILES,activity [1] [%],activity [2] [%]
CC(=O)OC[C@]12CCC(C)=C[C@H]1O[C@@H]1[C@H](O)[C@@H](OC(C)=O)[C@@]2(C)[C@]12CO2,95.1,97.4
C[C@]12CCC3C(CCC4=CC(O)CC[C@@]43/C=N/O)C1(O)CCC2C1=CC(=O)OC1 (stereo partly drawn),87,92.3
NC(=S)c1cn(C2OC(CO)C(O)C2O)c2ncnc(N)c12 (stereo not drawn),59.4,91.2
NC(=O)c1cn(C2OC(CO)C(O)C2O)c2ncnc(N)c12 (stereo not drawn),56.3,81.3
CCCCCN1C(=O)c2ccccc2[C@@]2(C(=O)OCC)Cc3cc(OC)ccc3[C@@H]12,47.4,63
CC(C)(C)n1cc(C(=O)c2ccc3ccccc3c2O)cn1,55.8,51
COc1ccc(CC2NCC(O)C2OC(C)=O)cc1 (stereo not drawn),90.1,93.8
CN(C)CC(C(=O)Cc1ccccc1)c1ccccc1 (stereo not drawn),37.9,96.3
CC12CCC3C(CCC4(O)CC(O)CCC34C=NO)C1(O)CCC2C1=COC(=O)C1 (stereo not drawn),91,92.7
CCOC(=O)[C@]12Cc3cc(Cl)ccc3[C@H]1N(C1CCCCC1)C(=O)c1ccccc12,98.5,99.3
CC12CCC3C(CCC4(O)CC(O)CCC34C=O)C1(O)CCC2C1=CC(=O)OC1 (stereo not drawn),82.5,85.2
CCOC(=O)[C@]12Cc3cc(OC)ccc3[C@H]1N(C(C)C)C(=O)c1cc(OC)ccc12,28,45
Cc1ccc(NC(=O)CN2C(=O)CN=C(c3ccccc3)c3cc(Cl)ccc32)cc1,78.1,85
C=CCn1c(O)c(C(C)=NCc2cc(OC)cc(OC)c2)c(=O)[nH]c1=O,79.5,84.8
